Laboratory results reported in PubChem BioAssay (NCI).
This is part of a sample that, as a whole, favours compounds with a hit. Of some 79,000 tested, about 15% had one in any assay. Activity calls are given as the source filed them. Rule as the data show it: active = growth inhibition above about 70%; inactive = the rest.

Assays:
[1] = NCI Yeast Anticancer Drug Screen. Data for the wt2 strain (AID 169);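 also: 0% = growth of vehicle-treated yeast cultures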; details: S. cerevisiae wt2 strain growth inhibition, active compounds read high
Outline: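 Yeast cells were exposed to test compounds, and growth inhibition was measured relative to vehicle-treated controls.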

[2] = NCI Yeast Anticancer Drug Screen. Data for the mlh1 strain (AID 171);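 also: 0% = growth of vehicle-treated control cultures of the same strain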; details: S. cerevisiae mlh1 strain growth inhibition, active compounds read high
Outline: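 Yeast carrying a defined genetic alteration in DNA damage repair or cell cycle control were exposed to test compounds. Growth inhibition was measured relative to vehicle-treated controls.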

[3] = NCI Yeast Anticancer Drug Screen. Data for the sgs1 strain (AID 173);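 also: 0% = growth of vehicle-only control cultures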; details: S. cerevisiae sgs1 mutant, active compounds read high
Outline: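 Yeast mutant strains carrying defined defects in DNA damage repair or cell cycle control were exposed to test compounds. Growth inhibition was scored against vehicle-treated controls.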

[4] = NCI Yeast Anticancer Drug Screen. Data for the mlh1 rad18 strain (AID 175); details: S. cerevisiae mlh1 rad18 strain growth inhibition, active compounds read high
Outline: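 Growth inhibition of the yeast strain was measured after compound exposure and expressed relative to vehicle-treated controls. The strain carries defined defects in DNA damage repair.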

[5] = NCI Yeast Anticancer Drug Screen. Data for the rad18 strain (AID 177); details: S. cerevisiae rad18 mutant growth inhibition, active compounds read high
Outline: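 Yeast carrying a defined DNA damage repair alteration were exposed to compounds. Growth inhibition was expressed relative to vehicle-treated controls.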

[6] = NCI Yeast Anticancer Drug Screen. Data for the rad52 strain (AID 147);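 also: 0% = growth of vehicle-treated control cultures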; details: S. cerevisiae rad52 mutant growth inhibition, active compounds read high
Outline: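 Yeast strain carrying a DNA damage repair alteration was exposed to test compounds. Growth inhibition was measured relative to vehicle-treated controls.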

[7] = NCI Yeast Anticancer Drug Screen. Data for the wt1 strain (AID 149);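 also: 0% = growth of vehicle-treated wt1 cultures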; details: S. cerevisiae wt1 strain (SPY 50644) growth inhibition, active compounds read high
Outline: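 Growth inhibition read against vehicle controls after compound exposure of the wt1 yeast strain.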

[8] = NCI Yeast Anticancer Drug Screen. Data for the rad50EPP+ strain (AID 151);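 also: 0% = growth of vehicle-treated control cultures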; details: S. cerevisiae rad50 mutant strain, active compounds read high
Outline: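 Yeast strain carrying rad50 alteration (rad50EPP+) exposed to compounds; growth inhibition measured relative to vehicle-treated controls.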

[9] = NCI Yeast Anticancer Drug Screen. Data for the mgt1 strain (AID 153); details: S. cerevisiae mgt1 mutant growth inhibition, active compounds read high
Outline: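 Yeast mgt1 strain (DNA repair/cell-cycle alteration panel) exposed to compounds; growth inhibition measured relative to vehicle-treated controls.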

[10] = NCI Yeast Anticancer Drug Screen. Data for the rad50 strain (AID 155);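 also: 0% = growth of vehicle-only cultures of the same strain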; details: S. cerevisiae rad50 strain growth inhibition, active compounds read high
Outline: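 Readout: growth inhibition relative to vehicle-treated cultures. Compound exposure was carried out in a genetically defined yeast strain deficient in DNA damage repair.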

[11] = NCI Yeast Anticancer Drug Screen. Data for the mec2-1 strain (AID 157); details: S. cerevisiae mec2-1 strain, active compounds read high
Outline: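 mec2-1 yeast strain, carrying an alteration in DNA damage repair or cell cycle control, was exposed to compounds; growth inhibition was measured relative to vehicle-treated controls.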

[12] = NCI Yeast Anticancer Drug Screen. Data for the rad14 strain (AID 159);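 also: 0% = growth of vehicle-treated control cultures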; details: S. cerevisiae rad14 strain growth inhibition, active compounds read high
Outline: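 Growth inhibition vs vehicle controls; genetically altered yeast strain (DNA damage repair defect) treated with test compounds.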

[13] = NCI Yeast Anticancer Drug Screen. Data for the sgs1 mgt1 strain (AID 161);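 also: 0% = growth of cultures given vehicle only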; details: S. cerevisiae sgs1 mgt1 strain, active compounds read high
Outline: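 Growth of a repair-deficient yeast mutant was monitored after compound treatment and expressed as inhibition relative to vehicle-treated cultures.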

[14] = NCI Yeast Anticancer Drug Screen. Data for the CLN2oe strain (AID 163);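 also: 0% = growth of vehicle-only control cultures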; details: S. cerevisiae CLN2oe strain, active compounds read high
Outline: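 Yeast cells carrying a defined cell-cycle control alteration were exposed to test compounds. Growth inhibition was scored against vehicle-treated control cultures.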

[15] = NCI Yeast Anticancer Drug Screen. Data for the cln2 rad14 strain (AID 165);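 also: 0% = growth equal to vehicle treated cultures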; details: S. cerevisiae cln2 rad14 strain, active compounds read high
Outline: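 Yeast carrying cln2 and rad14 alterations (cell cycle control and DNA damage repair) were exposed to compounds. Growth inhibition was measured against vehicle-treated controls.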

[16] = NCI Yeast Anticancer Drug Screen. Data for the bub3 strain (AID 167); details: S. cerevisiae bub3 mutant strain, active compounds read high
Outline: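 Readout: yeast growth inhibition, expressed relative to vehicle-only wells. The test organism is a mutant strain from a panel with lesions in DNA repair or checkpoint genes.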

[17] = at 5.0 µM (retest, dose inferred, filed as 0.5)
[18] = at 50.0 µM (retest, dose inferred, filed as 5.0)

Measured: growth inhibition

Cc1cc2c(cc1C(=O)CCC(=O)O)CC1(C2)Cc2cc(C)c(C(=O)CCC(=O)O)cc2C1
active: [4]; [18] 70%
inactive: [1]; at 1.2 µM 0% | [1]; at 3.7 µM 2% | [1]; at 11.0 µM 10% | [1]; at 33.0 µM 26% | [1]; at 100.0 µM 46% | [2]; at 1.2 µM 5% | [2]; at 3.7 µM 5% | [2]; at 11.0 µM 14% | [2]; at 33.0 µM 27% | [2]; at 100.0 µM 50% | [3]; at 1.2 µM 2% | [3]; at 3.7 µM 7% | [3]; at 11.0 µM 14% | [3]; at 33.0 µM 33% | [3]; at 100.0 µM 69% | [4]; [17] -1% | [4]; at 50.0 µM 67.8% | [5]; at 1.2 µM 1% | [5]; at 3.7 µM 1% | [5]; at 11.0 µM -3% | [5]; at 33.0 µM 22% | [5]; at 100.0 µM 63%

CC(=O)OC1CCC2(C)C(=CCC3C4CCC5(OC6CC(C)CN(C(C)=O)C6C5C)C(C)=C4C(=O)C32)C1 (centres undefined)
inactive: [6]; at 1.2 µM 18% | [6]; at 3.7 µM 12% | [6]; at 11.0 µM 57% | [7]; at 1.2 µM 2% | [7]; at 3.7 µM 2% | [7]; at 11.0 µM 28% | [8]; at 1.2 µM -39% | [8]; at 3.7 µM -28% | [8]; at 11.0 µM -7% | [8]; at 33.0 µM 6% | [8]; at 100.0 µM -1% | [9]; at 1.2 µM -26% | [9]; at 3.7 µM -30% | [9]; at 11.0 µM 61% | [10]; at 1.2 µM -49% | [10]; at 3.7 µM -31% | [10]; [17] 0% | [10]; at 11.0 µM 61% | [11]; at 1.2 µM -32% | [11]; at 3.7 µM -32% | [11]; [17] -9% | [11]; at 11.0 µM 3% | [11]; at 50.0 µM 68.4% | [12]; at 1.2 µM -30% | [12]; at 3.7 µM -17% | [12]; at 11.0 µM 50% | [13]; [17] 7% | [13]; at 50.0 µM 69.4% | [14]; at 1.2 µM 1% | [14]; at 3.7 µM -12% | [14]; at 11.0 µM 41% | [15]; [17] 17% | [16]; at 1.2 µM -2% | [16]; at 3.7 µM -23% | [16]; [17] 32% | [16]; at 11.0 µM 24% | [1]; at 1.2 µM -9% | [1]; at 3.7 µM -4% | [1]; at 11.0 µM 53% | [1]; at 100.0 µM 59% | [3]; at 1.2 µM -10% | [3]; at 3.7 µM -9% | [3]; at 11.0 µM 54% | [4]; [17] -10% | [5]; at 1.2 µM -1% | [5]; at 3.7 µM 15%
active: [6]; at 33.0 µM 97% | [6]; at 100.0 µM 96% | [7]; at 33.0 µM 97% | [7]; at 100.0 µM 94% | [9]; at 33.0 µM 97% | [9]; at 100.0 µM 96% | [10]; at 33.0 µM 94% | [10]; [18] 96% | [10]; at 50.0 µM 83.2% | [10]; at 100.0 µM 95% | [11]; at 33.0 µM 96% | [11]; [18] 98% | [11]; at 100.0 µM 89% | [12]; at 33.0 µM 96% | [12]; at 100.0 µM 89% | [13]; [18] 96% | [14]; at 33.0 µM 98% | [14]; at 100.0 µM 92% | [15]; [18] 98% | [15]; at 50.0 µM 84.2% | [16]; at 33.0 µM 96% | [16]; [18] 98% | [16]; at 50.0 µM 81.2% | [16]; at 100.0 µM 95% | [1]; at 33.0 µM 97% | [3]; at 33.0 µM 96% | [3]; at 100.0 µM 93% | [4]; [18] 98% | [4]; at 50.0 µM 76.8% | [5]; at 11.0 µM 75% | [5]; at 33.0 µM 96% | [5]; at 100.0 µM 95%

COC(=O)CCNc1c2ccccc2nc2cccc([N+](=O)[O-])c12
inactive: [8]; at 1.2 µM 18% | [8]; at 3.7 µM 49% | [9]; at 1.2 µM 61% | [14]; at 1.2 µM 7% | [14]; at 3.7 µM 50% | [16]; at 1.2 µM -13% | [16]; at 3.7 µM 11% | [16]; [17] 10% | [16]; at 11.0 µM 66% | [1]; at 1.2 µM 5% | [1]; at 3.7 µM 27%
active: [6]; at 1.2 µM 97% | [6]; at 3.7 µM 97% | [6]; at 11.0 µM 97% | [6]; at 33.0 µM 98% | [6]; at 100.0 µM 98% | [7]; at 1.2 µM 79% | [7]; at 3.7 µM 87% | [7]; at 11.0 µM 96% | [7]; at 33.0 µM 97% | [7]; at 100.0 µM 97% | [8]; at 11.0 µM 80% | [8]; at 33.0 µM 93% | [8]; at 100.0 µM 97% | [9]; at 3.7 µM 74% | [9]; at 11.0 µM 87% | [9]; at 33.0 µM 97% | [9]; at 100.0 µM 97% | [10]; at 1.2 µM 95% | [10]; at 3.7 µM 95% | [10]; [17] 95% | [10]; at 11.0 µM 96% | [10]; at 33.0 µM 97% | [10]; [18] 98% | [10]; at 50.0 µM 86% | [10]; at 100.0 µM 97% | [11]; at 1.2 µM 97% | [11]; at 3.7 µM 97% | [11]; [17] 90% | [11]; at 11.0 µM 98% | [11]; at 33.0 µM 98% | [11]; [18] 99% | [11]; at 50.0 µM 91.3% | [11]; at 100.0 µM 98% | [12]; at 1.2 µM 99% | [12]; at 3.7 µM 99% | [12]; at 11.0 µM 99% | [12]; at 33.0 µM 99% | [12]; at 100.0 µM 99% | [13]; [17] 94% | [13]; [18] 98% | [13]; at 50.0 µM 81.2% | [14]; at 11.0 µM 89% | [14]; at 33.0 µM 96% | [14]; at 100.0 µM 98% | [15]; [17] 99% | [15]; [18] 99% | [15]; at 50.0 µM 89.4% | [16]; at 33.0 µM 96% | [16]; [18] 99% | [16]; at 50.0 µM 84% | [16]; at 100.0 µM 99% | [1]; at 11.0 µM 85% | [1]; at 33.0 µM 97% | [1]; at 100.0 µM 99% | [2]; at 1.2 µM 84% | [2]; at 3.7 µM 91% | [2]; at 11.0 µM 95% | [2]; at 33.0 µM 96% | [2]; at 100.0 µM 97% | [4]; [17] 96% | [4]; [18] 99% | [4]; at 50.0 µM 81.1% | [5]; at 1.2 µM 97% | [5]; at 3.7 µM 97% | [5]; at 11.0 µM 95% | [5]; at 33.0 µM 97% | [5]; at 100.0 µM 97%
